Measurements reported in PubChem BioAssay (NCATS).
Inconclusive results are not listed. Values without a mark were called inactive. Calls of active or inactive are those of the source. The call rests on the fitted dose curve; in most records, active means well fitted cell-killing curve with a large enough effect; inconclusive means small, poorly fitted or top-dose-only effect; inactive means no such curve, though single readings can be large or run the other way.

Experiment: qHTS of pediatric cancer cell lines to identify multiple opportunities for drug repurposing: Primary screen for SK-N-SH cells (AID 1347098); further: nearly all actives have a fitted effect of over 65% in size;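 on activity change, negative = cytotoxic: DMSO served as neutral control and bortezomib at 2.3 µM as positive control; on the % scale 0 is the no-effect control and ±100 the full control effect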
Details: SK-N-SH viability, CellTiter-Glo luminescence, 48 h; series mostly up to 57 µM; activity change, negative = cytotoxic: at the top concentration
Outline: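 Cells (500-1,000/well) rested 5 h, then received compounds for 48 h; metabolically active cells were measured by CellTiter-Glo luminescence. Final concentrations spanned up to 46 µM (MIPE, 11-point) or 0.59 nM-46 µM (NPC, 8-point) in primary screens, 11-point in follow-ups.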
Potency means the concentration at half of the fitted maximal effect.

| SMILES | Potency | activity change, negative = cytotoxic [%] |
| --- | --- | --- |
| CN(C)C(=S)SSC(=S)N(C)C | 244 nM (active) |  |
| C[C@H]1C(=O)O[C@@H]2CCN3CC=C(COC(=O)[C@](C)(O)[C@]1(C)O)[C@H]23 |  | 8.98 |
| COP(=O)(OC)OC=C(Cl)Cl |  | -6.55 |
| COc1cc(N)c(Cl)cc1C(=O)NC1CN2CCC1CC2 (stereo not given) |  | 4.37 |
| CCN(Cc1ccc(Cl)nc1)/C(=C/[N+](=O)[O-])NC |  | -14.9 |
| CCN(CC)CCOC(=O)C(C)(c1ccccc1)c1ccccc1 |  | -10.9 |
| Cc1cccc(Cc2cnc[nH]2)c1C |  | -21.1 |
| Oc1c(Br)cc(Br)cc1Br |  | -5.53 |
| CN1C[C@@H](NS(=O)(=O)N(C)C)C[C@@H]2c3cccc4c3c(cn4C)C[C@H]21 |  | -15.8 |

Experiment: qHTS of pediatric cancer cell lines to identify multiple opportunities for drug repurposing: Primary screen for NB1643 cells (AID 1347099); further: nearly all actives have a fitted effect of over 50% in size;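 on activity change, negative = cytotoxic: plate controls were DMSO neutral control for no effect and bortezomib positive control for full effect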
Details: NB1643 neuroblastoma viability, CellTiter-Glo luminescence, 48 h; series mostly up to 46 µM; activity change, negative = cytotoxic: at the top concentration
Outline: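 Plated cells (500-1,000 per well, growth media) were allowed to settle for 5 hours, treated with compound dilutions for 48 hours, then lysed with CellTiter-Glo for 15 min at room temperature before luminescence reading.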

| SMILES | activity change, negative = cytotoxic | Potency |
| --- | --- | --- |
| CN1CCC(N(Cc2ccccc2)c2ccccc2)CC1 | 4.35% |  |
| C[N+]1(C)[C@@H]2CC[C@H]1CC(OC(=O)C(CO)c1ccccc1)C2 (stereo not given in full) | -12.1% |  |
| COCC(=O)N(c1c(C)cccc1C)C(C)C(=O)OC (stereo not given) | 0% |  |
| CCc1cc(OC)c(C[C@H](C)N)cc1OC | 0% [at 92.7 µM] |  |
| Cc1c(Cl)c(=O)oc2cc(OP(=O)(OCCCl)OCCCl)ccc12 | -0.94% |  |
| CCOC(=O)NC(O)C(Cl)(Cl)Cl (stereo not given) | -30.7% |  |
| CCCN(CCC)CCc1c[nH]c2ccccc12 | -19.5% [at 92.7 µM] |  |
| CCCCCCCCC(=O)NCc1ccc(O)c(OC)c1 |  | 1 nM (active) |
| CNC(=O)NC(O)C(Cl)(Cl)Cl (stereo not given) | -2.22% |  |
| CCOC(=O)C1(c2ccccc2)CCN(CCc2ccc(N)cc2)CC1 | 6.3% |  |
| c1ccc2nc(N3CCNCC3)ccc2c1 | -12.8% |  |
| O=C(CBr)Nc1ccc(Cl)cc1C(=O)c1ccccc1F | 2.3% |  |
| C=CCOC(Cn1ccnc1)c1ccc(Cl)cc1Cl (stereo not given) | -14.7% |  |
| COc1ccc2[nH]cc(CCN(C(C)C)C(C)C)c2c1 | -11.8% [at 92.7 µM] |  |
| CC(Cc1ccccc1)NCCCCl (stereo not given) | 17.6% |  |
| O=C1CN2CCOC2(c2ccccc2Cl)c2cc(Cl)ccc2N1 (stereo not given) | -0.802% |  |
| C[N+]1(CCC(C(N)=O)(c2ccccc2)c2ccccc2)CCCCC1 | 8.06% |  |
| CCC(=O)C(CCN(C)C)(c1ccccc1)c1ccccc1 | 9.55% |  |

| SMILES | activity change, negative = cytotoxic | Potency |
| --- | --- | --- |
| CN1C(=O)[C@@H](NC(=O)c2cc3ccccc3[nH]2)N=C(c2ccccc2)c2ccccc21 | 0% |  |
| CC[C@H]1C[C@H]2[C@@H]3CCC4=CC(=O)CC[C@@H]4[C@H]3CC[C@]2(C)[C@H]1O | -8.51% |  |
| CCOC(C(=O)OCCN(C)C)(c1ccccc1)c1ccccc1 | 11% |  |
| CC(C(O)c1ccccc1)N(C)C/C=C/c1ccccc1 (stereo not given) | -0.5% |  |
| C[C@]12CC[C@H](O)CC1=CC[C@@H]1[C@@H]2CC[C@]2(C)C(=O)CC[C@@H]12 | 4.48% |  |
| COc1cc(C[C@@H](C)N)c(OC)cc1Br | -6.26% [at 92.7 µM] |  |
| CCC1(CC)C(=O)NC(=O)NC1=O | 2.91% |  |
| CC[C@H](O)C(C[C@H](C)N(C)C)(c1ccccc1)c1ccccc1 | 0% [at 92.7 µM] |  |
| CN(C)C(=S)SSC(=S)N(C)C |  | 531 nM (active) |
| CCC(=O)OC1(c2ccccc2)CCN(C)CC1 | -4.17% [at 92.7 µM] |  |
| C[C@H]1C(=O)O[C@@H]2CCN3CC=C(COC(=O)[C@](C)(O)[C@]1(C)O)[C@H]23 | -9.85% |  |
| COP(=O)(OC)OC=C(Cl)Cl | 16.7% |  |
| COc1cc(N)c(Cl)cc1C(=O)NC1CN2CCC1CC2 (stereo not given) | 3.18% |  |
| CCN(Cc1ccc(Cl)nc1)/C(=C/[N+](=O)[O-])NC | 17% |  |
| CCN(CC)CCOC(=O)C(C)(c1ccccc1)c1ccccc1 | 3.86% |  |
| Cc1cccc(Cc2cnc[nH]2)c1C | -8.87% |  |
| Oc1c(Br)cc(Br)cc1Br | 20.7% |  |
| CN1C[C@@H](NS(=O)(=O)N(C)C)C[C@@H]2c3cccc4c3c(cn4C)C[C@H]21 | 9.71% |  |

Experiment: qHTS of pediatric cancer cell lines to identify multiple opportunities for drug repurposing: Primary screen for LAN-5 cells (AID 1347100);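 on activity change, negative = cytotoxic: plate controls were DMSO neutral control for no effect and bortezomib positive control for full effect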
Details: LAN-5 neuroblastoma viability, CellTiter-Glo luminescence, 48 h; series mostly up to 46 µM; activity change, negative = cytotoxic: at the top concentration
Outline: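 Cells (500-1,000/well) in growth media were settled 5 h at 37 degrees C, then given compounds for 48 h. Viability was read as CellTiter-Glo luminescence. Primary runs used MIPE at 11 points (0.78 nM-46 µM) and NPC at 8 points (0.59 nM-46 µM); follow-ups used 11 points.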

| SMILES | activity change, negative = cytotoxic | Potency |
| --- | --- | --- |
| C[N+]1(C)[C@@H]2CC[C@H]1CC(OC(=O)C(CO)c1ccccc1)C2 (stereo not given in full) | -6.54% |  |
| CCc1cc(OC)c(C[C@H](C)N)cc1OC | -27.5% [at 92.7 µM] |  |
| CCOC(=O)NC(O)C(Cl)(Cl)Cl (stereo not given) | 9.25% |  |
| CN1C(=O)CN=C(c2ccccc2)c2cc(Cl)ccc21 | -12.2% |  |
| CCCN(CCC)CCc1c[nH]c2ccccc12 | -22.1% [at 92.7 µM] |  |
| CCCCCCCCC(=O)NCc1ccc(O)c(OC)c1 |  | 1 nM (active) |
| CCOC(=O)C1(c2ccccc2)CCN(CCc2ccc(N)cc2)CC1 | -5.65% |  |
| c1ccc2nc(N3CCNCC3)ccc2c1 | -4.26% |  |
| CC1N=C(N)OC1c1ccccc1 (stereo not given) | -20.2% [at 92.7 µM] |  |
| O=C(CBr)Nc1ccc(Cl)cc1C(=O)c1ccccc1F | 13% |  |
| ClCCCN1CCN(c2cccc(Cl)c2)CC1 | 2.46% |  |
| COc1ccc2[nH]cc(CCN(C(C)C)C(C)C)c2c1 | -2.02% [at 92.7 µM] |  |
| CCOC(C(=O)OCCN(C)C)(c1ccccc1)c1ccccc1 | 11.3% |  |
| CC(C(O)c1ccccc1)N(C)C/C=C/c1ccccc1 (stereo not given) | -17% |  |
| C[C@]12CC[C@H](O)CC1=CC[C@@H]1[C@@H]2CC[C@]2(C)C(=O)CC[C@@H]12 | -3.79% |  |
| COc1cc(C[C@@H](C)N)c(OC)cc1Br | -6.56% [at 92.7 µM] |  |
| CCC1(CC)C(=O)NC(=O)NC1=O | -1.92% |  |
| CC[C@H](O)C(C[C@H](C)N(C)C)(c1ccccc1)c1ccccc1 | -10.4% [at 92.7 µM] |  |
| COP(=O)(OC)OC=C(Cl)Cl | 25.3% |  |
| CN1C[C@@H](NS(=O)(=O)N(C)C)C[C@@H]2c3cccc4c3c(cn4C)C[C@H]21 | 5.91% |  |
